GRK2 inh = compounds blocking aptamer binding on GRK2 – biochemical, human GRK2, bead flow cytometry, HTS, primary screen; Beta-adrenergic receptor kinase 1 (Homo sapiens), P25098; hit rate 0.59% among 330,000; FAM-aptamer displacement from GRK2; inhibition of aptamer binding, % at 10 µM;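 active = inhibition of aptamer binding above 40%, roughly 3 SD of noise, on plates passing a quality check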;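 also: median bead fluorescence of bound FAM aptamer so fluorescent compounds give negative values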
PKD1 kinase inh = inhibitors of human PKD1 kinase, biochemical, fluorescence polarization; PKD1 kinase fluorescence polarization assay; AID 797, 2007; hit rate 0.056% among 200,000; inhibition, % (concentration not given with the values)
HDAC3 inh = HDAC3 deacetylase inhibitors, primary screen, biochemical, fluorescence, cell-free homogeneous; Histone deacetylase 3 (Homo sapiens), O15379; recombinant HDAC3, fluorogenic peptide/trypsin coupled; inhibition, % at 8.3 µM; hit rate 0.15% among 320,000; in the data active = inhibition above about 26%, passing the limit was not always enough
VLA-4 inh = inhibition in human VLA-4 binding assay, primary screen, VLA-4 allosteric modulator project, MLPCN library, flow cytometry, VLA-4 expressing cells; Integrin alpha-4 (Homo sapiens), P13612; ligand binding flow cytometry; inhibition, % (about 7 µM as worked out from the volumes in the protocol); hit rate 0.2% among 330,000; AID 2557, 2010
Target sequence (P13612 whole entry, looked up): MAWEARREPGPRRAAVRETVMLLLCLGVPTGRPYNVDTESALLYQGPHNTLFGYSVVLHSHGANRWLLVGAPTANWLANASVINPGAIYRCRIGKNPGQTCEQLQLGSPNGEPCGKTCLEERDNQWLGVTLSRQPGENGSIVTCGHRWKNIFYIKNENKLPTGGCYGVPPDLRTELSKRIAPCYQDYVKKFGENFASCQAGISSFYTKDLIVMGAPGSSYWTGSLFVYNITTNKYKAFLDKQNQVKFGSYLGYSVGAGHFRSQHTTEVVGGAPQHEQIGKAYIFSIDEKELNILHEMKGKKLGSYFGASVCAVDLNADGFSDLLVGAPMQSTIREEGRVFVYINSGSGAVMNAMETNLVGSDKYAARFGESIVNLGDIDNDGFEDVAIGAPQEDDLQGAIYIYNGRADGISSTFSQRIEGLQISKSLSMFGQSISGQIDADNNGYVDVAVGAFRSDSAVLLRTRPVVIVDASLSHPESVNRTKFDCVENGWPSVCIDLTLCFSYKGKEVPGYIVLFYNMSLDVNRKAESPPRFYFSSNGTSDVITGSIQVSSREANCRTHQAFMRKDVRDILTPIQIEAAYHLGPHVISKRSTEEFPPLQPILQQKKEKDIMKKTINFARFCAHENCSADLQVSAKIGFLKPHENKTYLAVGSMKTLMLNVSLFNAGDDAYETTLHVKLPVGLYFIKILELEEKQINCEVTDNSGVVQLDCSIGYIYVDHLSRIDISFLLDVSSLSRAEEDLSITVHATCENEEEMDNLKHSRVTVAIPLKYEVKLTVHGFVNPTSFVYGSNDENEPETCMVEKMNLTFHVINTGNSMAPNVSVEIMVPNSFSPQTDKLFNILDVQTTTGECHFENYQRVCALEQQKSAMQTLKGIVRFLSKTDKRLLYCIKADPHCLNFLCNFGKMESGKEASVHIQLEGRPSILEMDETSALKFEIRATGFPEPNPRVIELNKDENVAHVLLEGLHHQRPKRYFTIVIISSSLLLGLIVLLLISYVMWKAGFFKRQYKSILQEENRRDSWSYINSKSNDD
DSG3 Ab inh = inhibitors of pemphigus antibody binding to DSG3, primary screen, biochemical, bead-based, flow cytometry, scFv-GFP; Desmoglein-3 (Homo sapiens), P32926; DSG3-coupled beads, scFv-anti-DSG3-GFP binding; active compounds read low; binding (percent of control), % at 10 µM; hit rate 0.48% among 310,000; AID 588358, 2011;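 active = binding more than 3 SD below its plate's average and above zero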;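 also: hits lower antibody fragment binding to DSG3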
LANA-H2B inh = blockers of LANA interaction with H2A/H2B – biochemical, FP readout, HTS, primary screen; inhibition, % (no concentration beside the values); cell-free LANA-H2A/H2B peptide, fluorescence polarization; hit rate 0.6% among 320,000; Protein LANA1 (Human herpesvirus 8 type P (isolate GK18)), Q9QR71; in the data active = inhibition mostly above about 10%, no sharp cut-off; inactive = mostly below about 6.7%
Large screens that a line does not name were inactive. Hits are enriched below; roughly 1.8% of the tested compounds scored in any of these assays. Rule as the data show it, unless noted: active = inhibition above about 50%; inactive = the rest.

O=C(Nc1cccc(Cl)c1N1CCOCC1)c1cccs1	none (no result: PKD1 kinase inh)
S=c1[nH]nc(-c2ccccn2)n1/N=C/c1ccc(Cl)c(Cl)c1	none (no result: PKD1 kinase inh)
O=C(CN1C(=O)C2C3C=CC(C3)C2C1=O)NCc1ccc2c(c1)OCO2 (centres undefined)	LANA-H2B inh 19 (no result: DSG3 Ab inh)
Cc1cccc(N2CC(C(=O)NC3CCCCCC3)CC2=O)c1C (centres undefined)	none (no result: PKD1 kinase inh, DSG3 Ab inh)
CN(C)c1ccc(NC2=C([N+](=O)[O-])CS(=O)(=O)C2)cc1	none
CC1CCN(S(=O)(=O)c2ccc(N=NC3=C(O)CC(C)(C)CC3=O)cc2)CC1	DSG3 Ab inh 7.6
Cc1ccsc1/C=N/NC(=O)CNC(=O)c1cccc([N+](=O)[O-])c1C	VLA-4 inh 56
Cc1ccc(C2(c3ccccc3)NC(=O)N(CC(=O)N(C)C3CCS(=O)(=O)C3)C2=O)cc1C (centres undefined)	LANA-H2B inh 16 (no result: PKD1 kinase inh)
CCc1ccc(CCC(=O)Nc2ccc(OC)cc2)o1	none
CC(OC(=O)c1ccc(S(=O)(=O)N(C)C)cc1)C(=O)Nc1ccc(Cl)cn1 (centres undefined)	LANA-H2B inh 12
C[n+]1c2n(c3ccccc31)N=C(c1ccc(Cl)cc1)CS2	HDAC3 inh 55 (no result: DSG3 Ab inh)
O=C(NC1CCCCCC1)C(=O)NC1CC1	none (no result: PKD1 kinase inh)
CCc1c(C)nn(C(=O)/C(C#N)=C\N(C)C)c1C	none
Cc1ccc(C)n1-c1cc([N+](=O)[O-])ccc1-n1ccnc1	none (no result: PKD1 kinase inh)
O=c1[nH]c(C2CCCN(S(=O)(=O)c3ccccc3Cl)C2)nc2c1nnn2Cc1ccc2c(c1)OCCO2 (centres undefined)	DSG3 Ab inh 77 (no result: PKD1 kinase inh)
Cc1ccc(S(=O)(=O)N2CCN(CC(O)c3ccccc3)CC2)cc1C (centres undefined)	none
COc1cccc(C2CC(c3ccc(Cl)cc3)n3nc(N)nc3N2)c1 (centres undefined)	LANA-H2B inh active
Cc1cc(C(=O)N2CCN(c3ccc(C(F)(F)F)cn3)CC2)c(C)o1	none (no result: PKD1 kinase inh, HDAC3 inh, DSG3 Ab inh)
Cc1ccc(N2CC(C)Cn3c2nc2c3c(=O)[nH]c(=O)n2C)cc1C (centres undefined)	none (no result: PKD1 kinase inh)
Cc1ccc(SCc2c(C(=O)N/N=C/c3ccccc3)nnn2-c2nonc2N)cc1	none (no result: PKD1 kinase inh, DSG3 Ab inh)
CC(=O)Nc1ccc(NC(=O)CSc2nnnn2-c2ccc(F)cc2)cc1	DSG3 Ab inh 61 (no result: PKD1 kinase inh)
Cn1cc(CN2CCN(c3ccccc3)CC2)c2ccccc21	LANA-H2B inh 13.1
CCOC(=O)C1(Cc2ccccc2)CCCN(C(=O)c2cnn(CC)c2)C1 (centres undefined)	none (no result: PKD1 kinase inh, DSG3 Ab inh)
CCOc1ccc(S(=O)(=O)NC(Cc2cnc[nH]2)C(=O)O)cc1 (centres undefined)	DSG3 Ab inh 8.8
CC(C)C[C@H](NC(=O)c1nc[nH]c1C(=O)NC1CCN(C(=O)OC(C)(C)C)CC1)C(=O)OC(C)(C)C	none (no result: GRK2 inh, VLA-4 inh)
Cc1ccc(C(=O)O/N=C(\c2ccccc2)c2ccncc2)cc1	HDAC3 inh 36
O=C(O)CSc1cc(C(=O)c2ccccc2O)cn2c(=O)c3c(-c4ccccc4)csc3nc12	none
CC(C)c1nc(SCC(=O)N2CCCCCC2)c2c(=O)n(C)c(=O)n(C)c2n1	LANA-H2B inh 53 (no result: PKD1 kinase inh)
COc1ccccc1NC(=O)C(C)OC(=O)CC1CCCCC1 (centres undefined)	none (no result: PKD1 kinase inh)
CCC(CC)C(=O)Nc1cccc(C(=O)Nc2ccc(S(N)(=O)=O)cc2)c1	none
O=C(NNC(=O)C1CC1)c1cc(Cl)nc2ccccc12	GRK2 inh 75 (no result: PKD1 kinase inh)
COc1cc2ccccc2cc1-c1nnc(COc2ccccc2)o1	DSG3 Ab inh 90
CCc1ccc2nc(Nc3ccc(OC)cc3OC)c(C#N)cc2c1	none
Cc1ccc(CSc2nnc(SCC(=O)N/N=C/C=C/c3ccccc3[N+](=O)[O-])s2)cc1	none
CCn1c2ccccc2c2cc(NC(C)=O)ccc21	DSG3 Ab inh inconclusive
CC(=O)c1cccc(OCC(=O)NC2CCCCCC2)c1	none (no result: GRK2 inh, PKD1 kinase inh, HDAC3 inh, VLA-4 inh, LANA-H2B inh)
COc1ccc(-c2noc(CCC(=O)NC3CCCCCC3)n2)cc1OC	DSG3 Ab inh 83 (no result: GRK2 inh, PKD1 kinase inh, HDAC3 inh, VLA-4 inh, LANA-H2B inh)
COC(=O)c1ccc(OC(=O)c2cccnc2)cc1	HDAC3 inh 41.7 (no result: DSG3 Ab inh)
CC(=O)Nc1ccc(OC(=O)c2cccnc2)cc1	none (no result: DSG3 Ab inh)
CCOC(=O)c1sc2nc3c(SCC(=O)O)cc(C(=O)c4cc(F)ccc4O)cn3c(=O)c2c1C	LANA-H2B inh 22
COc1cc(/C=N/Nc2nc(N3CCCC3)nc(N3CCCC3)n2)ccc1O	HDAC3 inh 38
O=S(=O)(c1ccc(-c2nnc(SCc3ccccc3)o2)cc1)N1CCCC1	none
Cc1ccc(NC(=O)CN2C(=O)S/C(=C\c3cccn3-c3cccc(C(=O)O)c3)C2=O)cc1C	none
COc1cccc(COC(=O)C2CCN(S(=O)(=O)c3ccc(C)cc3C)CC2)c1OC	LANA-H2B inh 27 (no result: PKD1 kinase inh)
CN(CCN1CCOCC1)Cc1nc(-c2ccccc2)no1	none
CC1CCCN(C(=O)CN(C)S(=O)(=O)c2cccc3nsnc23)C1 (centres undefined)	none (no result: PKD1 kinase inh)
CN1CCN(c2nc3ccccc3nc2C(C#N)S(=O)(=O)c2ccccc2)CC1 (centres undefined)	none (no result: PKD1 kinase inh, DSG3 Ab inh)
Cc1oc2c(c1C(=O)c1ccccc1)C(=O)C(=O)c1ccccc1-2	GRK2 inh 58
CCN(Cc1ccncc1)Cc1nc(-c2ccc(C(=O)OC)cc2)no1	LANA-H2B inh 9.6
CCCCNc1c(-c2ccc(SC(C)CC)cc2)nc2cnccn12 (centres undefined)	HDAC3 inh 31.5 (no result: PKD1 kinase inh)
CCN(CC(=O)Nc1c(F)cccc1F)C(=O)c1ccc(C2SCCS2)cc1	HDAC3 inh 62.3 (no result: PKD1 kinase inh)
